# Screening data as filed in PubChem.
# Rows were chosen to be rich in hits. Some 4.5% of all compounds tested hit in one or more screens of this group.
# HTT-AS promoter – activates huntingtin-antisense promoter activity | Potency, µM (series often up to 57.5 µM), for inactives: at the highest dose activity change, positive = activation, usual class: activators | AID 1508624 | HEK293 HTT-AS promoter firefly luciferase reporter, 24 h; response scale: percent change from vehicle, -100% = no light | hit rate 0.24% among 48,000; also: potency is read from the fitted curve at half-maximal effect; nearly all actives have a fitted effect of over 55% in size
#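 Luminescence was read after Dual-Glo reagent and a 10 min room-temperature incubation. Values were normalized to vehicle (0% activity) and zero RLU (-100% activity). Reporter HEK293 cells had been exposed to compounds (up to 57.5 uM final) for 24 h.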
# HTT prom inh – inhibitors of huntingtin promoter activity; hit rate 0.93% among 48,000; Potency, µM (highest dose often 57.5 µM), without a hit: at the top dose activity change, negative = inhibition, hits mostly inhibitors; HEK293 HTT promoter firefly luciferase reporter, 24 h; also: potency is read from the fitted curve at half-maximal effect; nearly all actives have a fitted effect of over 50% in size
#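 HEK293 Fluc reporter, 2,500 cells/well, 24 h pre-culture; cpds up to 57.5 uM final, 24 h 37 degrees C; Dual-Glo, 10 min RT; normalized vehicle = 0%, zero RLU = -100%.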
# NTMT1 inhibitor – blocks human N-terminal methyltransferase 1 activity; NTMT1 MTase-Glo SAH luminescence, purified enzyme; Potency, µM (top dose mostly 114 µM), inactives show at the highest dose activity change, negative = inhibition, usual class: inhibitors; hit rate 2.5% among 59,000; AID 1645870;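 also: potency is read from the fitted curve at half-maximal effect; plate controls were DMSO vehicle for no effect and no enzyme for full effect; nearly all actives have a fitted effect of over 65% in size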
# Target sequence (Q9BV86 whole entry, looked up): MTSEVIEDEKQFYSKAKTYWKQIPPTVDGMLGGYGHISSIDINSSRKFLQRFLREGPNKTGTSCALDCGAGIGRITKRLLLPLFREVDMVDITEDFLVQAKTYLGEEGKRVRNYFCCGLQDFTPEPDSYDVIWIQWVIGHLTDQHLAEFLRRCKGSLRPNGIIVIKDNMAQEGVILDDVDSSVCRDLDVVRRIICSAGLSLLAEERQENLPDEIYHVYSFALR
# GPR32 ag – activates human resolvin D1 receptor GPR32. O75388. CHO-K1 GPR32 beta-arrestin PathHunter luminescence, 90 min; zero percent set by DMSO-only wells. activation, % at 76.9 µM. hit rate 2.5% among 48,000;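 active = activation of at least 60% and not above a set upper limit, about 1 call in 100 departs from these limits; inconclusive = activation of 40% to 60%, or above that upper limit; inactive = activation under 40%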; also: 0% is about no effect
# Target sequence (O75388 whole entry, looked up): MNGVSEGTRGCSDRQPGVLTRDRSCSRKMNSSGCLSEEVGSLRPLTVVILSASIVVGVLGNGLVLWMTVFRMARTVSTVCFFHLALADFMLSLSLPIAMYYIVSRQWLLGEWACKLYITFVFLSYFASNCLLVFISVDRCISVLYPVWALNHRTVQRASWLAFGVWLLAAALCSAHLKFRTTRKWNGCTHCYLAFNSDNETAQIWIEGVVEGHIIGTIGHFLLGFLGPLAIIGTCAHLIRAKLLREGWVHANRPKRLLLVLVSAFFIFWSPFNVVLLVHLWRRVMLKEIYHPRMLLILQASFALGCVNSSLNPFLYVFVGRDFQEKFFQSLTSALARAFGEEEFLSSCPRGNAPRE
#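 Cells are plated overnight, treated with compounds in DMSO for 90 minutes at 37 °C, and developed with PathHunter detection reagent for 1 hour before luminescence is read; signal reflects beta-arrestin binding to GPR32 in engineered CHO-K1 cells.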
# SKOV3 invasion – ovarian cancer metastasis inhibition, 3D TME model; hit rate 0.1% among 46,000; SKOV3ip1-GFP adhesion/invasion on 3D omental model, fluorescence; Potency, µM (doses to about 45.8 µM), without a hit: at the top dose activity change, negative = inhibition, actives largely listed as inhibitors;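 also: potency is read from the fitted curve at half-maximal effect; plate controls were DMSO wells for no effect and tomatine positive control wells for full effect; nearly all actives have a fitted effect of over 65% in size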
#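 Adhesion/invasion was scored as fixed GFP-labeled SKOV3ip1 cell counts (488/509 nm), normalized to DMSO and tomatine controls. Cancer cells in serum-free medium, with four compound doses (0.36-46 umol/L), sat 2 hr at RT then 16 hr at 37 C on a 48 hr fibroblast/mesothelial/ECM culture.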
# Sfp qHTS opt – inhibits purified B. subtilis Sfp PPTase. hit rate 78% among 230. purified Sfp PPTase enzyme activity, qHTS. AID 540350. Potency, µM (highest dose often 114 µM), inactives show at the top dose activity change, negative = inhibition, actives largely listed as inhibitors. shares compounds with NTMT1 inhibitor
# Bsub HM489 growth – reduces growth of B. subtilis HM489 strain; Potency, µM (top dose mostly 114 µM), inactives show at the top dose activity change, negative = inhibition, hits mostly inhibitors; B. subtilis HM489 (acpS-) growth, BacTiter-Glo, 5 h; hit rate 50% among 220; shares compounds with NTMT1 inhibitor
# Sfp gel opt – inhibitors of Bacillus subtilis Sfp PPTase, gel-based followup; shares compounds with NTMT1 inhibitor; purified Sfp PPTase, gel-based product detection; Potency, µM (series often up to 250 µM), without a hit: at the top dose activity change, negative = inhibition, most hits filed as inhibitors; hit rate 54% among 220; AID 540355
# Sfp gel – confirmation of Bacillus subtilis Sfp PPTase inhibitors | Potency, µM (doses to about 250 µM), for the others: at the top dose activity change, negative = inhibition, actives largely listed as inhibitors | hit rate 90% among 45 | AID 602362 | purified Sfp PPTase, gel-based product detection | shares compounds with NTMT1 inhibitor
# Sfp SAR2 – inhibits B. subtilis Sfp PPTase in second SAR round. shares compounds with NTMT1 inhibitor. Potency, µM (titrated, usually from 57.1 µM), for the others: at the top dose activity change, negative = inhibition, usual class: inhibitors. hit rate 87% among 230. purified Sfp enzyme, PPTase activity, qHTS
# hGST ctr – counter-screen for Sfp PPTase inhibitors: hGST A1-1 inhibition. shares compounds with NTMT1 inhibitor. AID 602391. 55 tested, under 10 active. hGST A1-1 enzyme activity counter-screen, qHTS. Potency, µM (highest dose often 114 µM), for inactives: top-dose activity change, negative = inhibition, most hits filed as inhibitors
# HSD17B4 inh – counter-screen for HPGD inhibitors: human HSD17B4 inhibition; shares compounds with NTMT1 inhibitor; purified HSD17B4, estradiol/NAD+, NADH fluorescence; Potency, µM (series often up to 57.1 µM), for the others: at the top dose activity change, negative = inhibition, usual class: inhibitors; hit rate 10% among 230; AID 743187
# ALDH1A1 inh – ALDH1A1 (human) inhibition, HPGD counter-screen; shares compounds with NTMT1 inhibitor; recombinant ALDH1A1, NADH fluorescence, propionaldehyde/NAD+; Potency, µM (top dose mostly 57.1 µM), for inactives: top-dose activity change, negative = inhibition, most hits filed as inhibitors; hit rate 93% among 230
# NNMT inh – human NNMT inhibition, NTMT1 counter-screen. shares compounds with NTMT1 inhibitor. Potency, µM (highest dose often 57.1 µM), inactives show at the highest dose activity, negative = inhibition, usual class: inhibitors. NNMT MTase-Glo luminescence, SAH detection. hit rate 10% among 120. AID 1645878
# The depositor's hits bear a star; i = inactive; ? = inconclusive; · = not tested or not shown; ! = a repeat was not active; [ ] = another dose, or the depositor's remark. Unless noted, calls follow the shape of the dose curve; as a rule, active = well fitted curve in the direction sought with a large enough effect; inconclusive = small, poorly fitted or top-dose-only effect, or another doubt; inactive = no such curve, though single readings can be large; an effect the other way counts as inactive or inconclusive.
SMILES,HTT-AS promoter,HTT prom inh,NTMT1 inhibitor,GPR32 ag,SKOV3 invasion,Sfp qHTS opt,Bsub HM489 growth,Sfp gel opt,Sfp SAR2,HSD17B4 inh,ALDH1A1 inh,others
CC(C=CC1=C(C)CCCC1(C)C)=CC=CC(C)=CC(=O)Nc1ccc(O)cc1,-44.9%[116 µM],?,0.9%,·,?,·,·,·,·,·,·,
CC(=O)Nc1sc2c(c1-c1ccc(-c3nn[nH]n3)cc1)CCNC2,·,·,-8.9%,·,·,·,·,·,·,·,·,
CC(=O)Nc1sc2c(c1-c1nc(-c3ccccc3)cs1)CCN(C(C)C)C2,·,·,-9.6%,·,·,·,·,·,·,·,·,
Cc1ccnc(NC(=S)N2CCN(c3cccc(N(C)C)c3)CC2)c1,·,·,-25.1%,·,·,9.37µM*,37.3µM*,1.26µM*,5.76µM*,?,1.71µM*,Sfp gel=8.5µM*;hGST ctr=?
Fc1cc(-c2cccc3ncc(-c4cnn(C5CCNCC5)c4)nc23)cc(F)c1CN1CCOCC1,-12.3%,-9.9%,17.8µM*!,·,-4.3%,·,·,·,·,·,·,NNMT inh=-19.4%
Cc1cc(C)nc(NC(=S)N2CCN(c3ccc(F)c(F)c3F)CC2)c1,·,·,?,·,·,2.1µM*,21µM*,7.94µM*,1.02µM*,-23.1%,9.61µM*,Sfp gel=2.4µM*;hGST ctr=-2.9%
Cc1c(-c2ccc3c(c2)OCO3)oc2ccc(C(O)C(C)O)cc12 (stereo not given),·,·,2.2%[29.8 µM],·,·,·,·,·,·,·,·,
O=C(Nc1ccccc1)c1ccc(Nc2nnc(-c3ccc(O)cc3)c3ccccc23)cc1,·,·,6.9%[57.5 µM],·,·,·,·,·,·,·,·,NNMT inh=?
CC(C)CN(CCNC(=O)c1cn(C)c2ccc(S(=O)(=O)N3CCCCCC3)cc2c1=O)CC(C)C,-5.1%,-16.2%[11.5 µM],-4.8%,-28.4,i,·,·,·,·,·,·,
Cc1nc(CN(C)c2ncnc3ccc(-c4ccc5[nH]ncc5c4)cc23)cs1,·,·,·,·,·,34.6%[57.1 µM],·,·,20.8%,21.5µM*,15.2µM*,Sfp gel=-7.1%;hGST ctr=?
Cc1oc(-c2ccc(C(=O)NCc3ccc(F)cc3)cc2)nc1CS(=O)c1ccccc1 (stereo not given),-24.7%,?,2.1%,49.0,-7.8%,·,·,·,·,·,·,
COc1ccc(C2Nc3ccccc3C(=O)N2Cc2ccc(C(C)(C)C)cc2)cc1COc1ccc(NC(C)=O)cc1 (stereo not given),·,·,28.0%,·,·,·,·,·,·,·,·,
Cc1cc(C)nc(NC(=S)N2CCN(Cc3cccc(C(F)(F)F)c3)CC2)c1,·,·,·,·,·,6.63µM*,?,?,11.5µM*,-15.1%,12.1µM*,
Cc1ccc(S(=O)(=O)c2cn(Cc3ccccc3)c3cc(N4CCCC4)c(F)cc3c2=O)cc1,-8.2%,-0.5%,13.5%,-11.1,2.8%,·,·,·,·,·,·,
COc1cccc(CC(=O)Nc2ccc(-c3nc4ccccc4s3)cc2Cl)c1,16.4%,-21.1%,9.0%,-6.5,8.2%,·,·,·,·,·,·,
Cc1cc(C)nc(NC(=S)N2CCN(c3ccc(Cl)c(Cl)c3)CC2)c1,·,·,-8.8%,·,·,2.1µM*,5.91µM*,12µM*,0.91µM*,-29.5%,8.57µM*,Sfp gel=3.02µM*;hGST ctr=?
Cc1nn2c(=O)cc(COC(=O)c3cccc(NC(=O)CCc4ccccc4)c3)nc2s1,-2.4%,-2.6%,8.0%,-14.4,12.9%,·,·,·,·,·,·,
CC(C)COc1ccc(CNC(=O)N(Cc2ccc(F)cc2)C2CCN(C)CC2)cc1,·,·,-17.0%[57.5 µM],·,·,·,·,·,·,·,·,
CCN(c1ccccc1)S(=O)(=O)c1nnc(NC(=O)c2cccs2)s1,-32.3%,-23.9%,9.2%,49.0,8.2%,·,·,·,·,·,·,
Cc1cc(C)nc(NC(=S)N2CCN(c3nc4ccccc4s3)CC2)c1,·,·,?,·,·,0.373µM*,?,10µM*,0.91µM*,-14.6%,8.57µM*,
Cc1cc(C)n(C(C)CC(=O)Nc2cccc(C(F)(F)F)c2)n1 (stereo not given),-18.2%,-9.6%,-3.9%,-0.9,-9.0%,·,·,·,·,·,·,
COc1cc2c(cc1OC)CN(CCc1ccc(NC(=O)c3cccc4c(=O)c5cccc(OC)c5[nH]c34)cc1)CC2,-63.5%,-6.3%,28.2µM*!,·,0.4%,·,·,·,·,·,·,NNMT inh=3.98µM*
O=C(Nc1ccc2nc(SCCOc3ccccc3Cl)sc2c1)c1ccc2c(c1)OCO2,-35.6%,-34.5%,7.9%,-1.1,-13.5%,·,·,·,·,·,·,
CCN(CC)c1ccc(C(=O)N2CCc3c([nH]c4ccccc34)C2c2ccc(F)cc2)cc1 (stereo not given),-22.7%,-11.6%,-2.3%,-14.7,4.8%,·,·,·,·,·,·,
Cc1ccc(-c2ccc(=O)n(CCN)n2)cc1,·,·,4.5%,·,·,·,·,·,·,·,·,
CCN(c1ccccc1)S(=O)(=O)c1nnc(NC(=O)COc2cccc(C)c2)s1,-21.3%,-7.2%,-2.9%,3.3,?,·,·,·,·,·,·,
Cc1cc(C)nc(NC(=S)N2CCN(c3ccc(C(=O)O)cc3)CC2)c1,·,·,?,·,·,9.37µM*,-0.8%,-56.0%,3.24µM*,?,21.5µM*,
CC(=O)N1CCN(C(=S)Nc2cc(C)ccn2)CC1,·,·,?,·,·,33.2µM*,?,12.6µM*,6.46µM*,-9.0%,12.1µM*,
Cc1cc(C)nc(NC(=S)N2CCN(c3nccc4ccccc34)CC2)c1,·,·,?,·,·,2.64µM*,?,-63.1%,9.13µM*,-22.8%,9.61µM*,
